# Target: pT7_6His-AlfaTag-HOXD13 (human, UniProt P35453 263-343)
# Test: PADIT-seq
# Conditions: dsDNA, one strand shown
# pT7_6His-AlfaTag-HOXD13, sequence (P35453 263-343): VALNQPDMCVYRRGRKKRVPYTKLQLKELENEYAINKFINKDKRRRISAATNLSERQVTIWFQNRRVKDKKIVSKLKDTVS
row,Sequence,binding signal [log2FC]
1,CTCGAGGATATCAAGATCTGGCCTCGGCGTTATAAAAGGAACCTCTAGCTAGCCGACTCACTATAGGGATAATCGCCCTGAGCAAAGACC,2.4 ± 0.0697
2,CTCGAGGATATCAAGATCTGGCCTCGGCGTTTTAAATGGAACCTCTAGCTAGCCGACTCACTATAGGGATAATCGCCCTGAGCAAAGACC,1.63 ± 0.0846
3,CTCGAGGATATCAAGATCTGGCCTCGGCGCCTTAAAAGGAACCTCTAGCTAGCCGACTCACTATAGGGATAATCGCCCTGAGCAAAGACC,0.578 ± 0.0742
4,CTCGAGGATATCAAGATCTGGCCTCGGCATTTTATGGGGAACCTCTAGCTAGCCGACTCACTATAGGGATAATCGCCCTGAGCAAAGACC,3.25 ± 0.0762
5,CTCGAGGATATCAAGATCTGGCCTCGGCCAAATAAAAGGAACCTCTAGCTAGCCGACTCACTATAGGGATAATCGCCCTGAGCAAAGACC,2.65 ± 0.0828
6,CTCGAGGATATCAAGATCTGGCCTCGGCATGATAAAAGGAACCTCTAGCTAGCCGACTCACTATAGGGATAATCGCCCTGAGCAAAGACC,1.61 ± 0.0749
7,CTCGAGGATATCAAGATCTGGCCTCGGCGTTTTATCGGGAACCTCTAGCTAGCCGACTCACTATAGGGATAATCGCCCTGAGCAAAGACC,1.63 ± 0.0875
8,CTCGAGGATATCAAGATCTGGCCTCGGCATAGTAAAAGGAACCTCTAGCTAGCCGACTCACTATAGGGATAATCGCCCTGAGCAAAGACC,1.98 ± 0.0822
9,CTCGAGGATATCAAGATCTGGCCTCGGCCCGTTAAAAGGAACCTCTAGCTAGCCGACTCACTATAGGGATAATCGCCCTGAGCAAAGACC,2.37 ± 0.0792
10,CTCGAGGATATCAAGATCTGGCCTCGGCTGTCCACGCGGAACCTCTAGCTAGCCGACTCACTATAGGGATAATCGCCCTGAGCAAAGACC,-0.737 ± 0.124
11,CTCGAGGATATCAAGATCTGGCCTCGGCCTCCTAAAAGGAACCTCTAGCTAGCCGACTCACTATAGGGATAATCGCCCTGAGCAAAGACC,0.715 ± 0.108
12,CTCGAGGATATCAAGATCTGGCCTCGGCTTTTTAGCAGGAACCTCTAGCTAGCCGACTCACTATAGGGATAATCGCCCTGAGCAAAGACC,0.699 ± 0.0959
13,CTCGAGGATATCAAGATCTGGCCTCGGCCTTTTAATTGGAACCTCTAGCTAGCCGACTCACTATAGGGATAATCGCCCTGAGCAAAGACC,2.53 ± 0.0779
14,CTCGAGGATATCAAGATCTGGCCTCGGCTTTGTAAAAGGAACCTCTAGCTAGCCGACTCACTATAGGGATAATCGCCCTGAGCAAAGACC,1.2 ± 0.0832
15,CTCGAGGATATCAAGATCTGGCCTCGGCATTTTATAAGGAACCTCTAGCTAGCCGACTCACTATAGGGATAATCGCCCTGAGCAAAGACC,3.26 ± 0.0841
16,CTCGAGGATATCAAGATCTGGCCTCGGCATGTTAAAAGGAACCTCTAGCTAGCCGACTCACTATAGGGATAATCGCCCTGAGCAAAGACC,1.48 ± 0.0814
17,CTCGAGGATATCAAGATCTGGCCTCGGCTTACCACGCGGAACCTCTAGCTAGCCGACTCACTATAGGGATAATCGCCCTGAGCAAAGACC,-1.03 ± 0.114
18,CTCGAGGATATCAAGATCTGGCCTCGGCGGTGTAAAAGGAACCTCTAGCTAGCCGACTCACTATAGGGATAATCGCCCTGAGCAAAGACC,0.668 ± 0.0814
19,CTCGAGGATATCAAGATCTGGCCTCGGCCTTTTACCGGGAACCTCTAGCTAGCCGACTCACTATAGGGATAATCGCCCTGAGCAAAGACC,0.698 ± 0.0877

row,Sequence,binding signal [log2FC]
1,CTCGAGGATATCAAGATCTGGCCTCGGCGGCTTAAAAGGAACCTCTAGCTAGCCGACTCACTATAGGGATAATCGCCCTGAGCAAAGACC,-0.00793 ± 0.0839
2,CTCGAGGATATCAAGATCTGGCCTCGGCCGCCCAGTTGGAACCTCTAGCTAGCCGACTCACTATAGGGATAATCGCCCTGAGCAAAGACC,-0.996 ± 0.138
3,CTCGAGGATATCAAGATCTGGCCTCGGCATTTTAACAGGAACCTCTAGCTAGCCGACTCACTATAGGGATAATCGCCCTGAGCAAAGACC,2.07 ± 0.0923
4,CTCGAGGATATCAAGATCTGGCCTCGGCATTTTAATGGGAACCTCTAGCTAGCCGACTCACTATAGGGATAATCGCCCTGAGCAAAGACC,2.51 ± 0.077
5,CTCGAGGATATCAAGATCTGGCCTCGGCTTTTTAGACGGAACCTCTAGCTAGCCGACTCACTATAGGGATAATCGCCCTGAGCAAAGACC,-0.513 ± 0.133
6,CTCGAGGATATCAAGATCTGGCCTCGGCACTTTAAAAGGAACCTCTAGCTAGCCGACTCACTATAGGGATAATCGCCCTGAGCAAAGACC,2.07 ± 0.0674
7,CTCGAGGATATCAAGATCTGGCCTCGGCTTTTTAACTGGAACCTCTAGCTAGCCGACTCACTATAGGGATAATCGCCCTGAGCAAAGACC,1.56 ± 0.107
8,CTCGAGGATATCAAGATCTGGCCTCGGCTCTGTAAAAGGAACCTCTAGCTAGCCGACTCACTATAGGGATAATCGCCCTGAGCAAAGACC,1.83 ± 0.0871
9,CTCGAGGATATCAAGATCTGGCCTCGGCCTTTTATGAGGAACCTCTAGCTAGCCGACTCACTATAGGGATAATCGCCCTGAGCAAAGACC,3.45 ± 0.0923
10,CTCGAGGATATCAAGATCTGGCCTCGGCCTTTTAGCCGGAACCTCTAGCTAGCCGACTCACTATAGGGATAATCGCCCTGAGCAAAGACC,-0.235 ± 0.0913
11,CTCGAGGATATCAAGATCTGGCCTCGGCGCGTGGAGCGGAACCTCTAGCTAGCCGACTCACTATAGGGATAATCGCCCTGAGCAAAGACC,-0.893 ± 0.118
12,CTCGAGGATATCAAGATCTGGCCTCGGCTCAGTAAAAGGAACCTCTAGCTAGCCGACTCACTATAGGGATAATCGCCCTGAGCAAAGACC,1.56 ± 0.0915
13,CTCGAGGATATCAAGATCTGGCCTCGGCATTTTAAAAGGAACCTCTAGCTAGCCGACTCACTATAGGGATAATCGCCCTGAGCAAAGACC,2.49 ± 0.0611
14,CTCGAGGATATCAAGATCTGGCCTCGGCGCTGTAAAAGGAACCTCTAGCTAGCCGACTCACTATAGGGATAATCGCCCTGAGCAAAGACC,2.11 ± 0.0786
15,CTCGAGGATATCAAGATCTGGCCTCGGCGTTTTACTAGGAACCTCTAGCTAGCCGACTCACTATAGGGATAATCGCCCTGAGCAAAGACC,2.96 ± 0.0769
16,CTCGAGGATATCAAGATCTGGCCTCGGCGCGTGGCGAGGAACCTCTAGCTAGCCGACTCACTATAGGGATAATCGCCCTGAGCAAAGACC,-0.862 ± 0.192
17,CTCGAGGATATCAAGATCTGGCCTCGGCCGCCCAAATGGAACCTCTAGCTAGCCGACTCACTATAGGGATAATCGCCCTGAGCAAAGACC,-0.854 ± 0.128
18,CTCGAGGATATCAAGATCTGGCCTCGGCTAACTAAAAGGAACCTCTAGCTAGCCGACTCACTATAGGGATAATCGCCCTGAGCAAAGACC,-0.24 ± 0.119
19,CTCGAGGATATCAAGATCTGGCCTCGGCGCGTGGCCGGGAACCTCTAGCTAGCCGACTCACTATAGGGATAATCGCCCTGAGCAAAGACC,-1.04 ± 0.14

# Reference: paper doi:10.1101/2024.03.05.583629
